Assay [1] can be described thus: optical density shifts of acrAB sulA E. coli – strain DRC41, OD650, 48 h, E. coli filamentation inducer project, primary screen (AID 1152).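 Further: E. coli MC1000 strain DRC41 lacking acrAB efflux pump and sulA.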 The note with it: higher = more signal, called active from +8 up or from −8 down.
A short description of assay [2]: probe aLefty1 binding on compound microarray – biochemical, small-molecule microarray, 635/667 nm fluorescence, primary screen (AID 1153).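 Further: score merges spot fluorescence with signal-to-noise ratio from the scanned slide images.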 The note with it: higher = more signal.
Assay [3] in a line: plasmodial surface anion channel blockers, osmotic lysis – cell-based, P. falciparum Indochina, OD700, 1 h, primary screen (AID 1154). The note with it: P. falciparum Indochina infected RBC osmotic lysis, higher = more signal, called active from +8 up or from −8 down.
Assay [4] is described as follows: plasmodial surface anion channel blockers, osmotic lysis – cell-based, P. falciparum Indochina, OD700, 2 h, primary screen (AID 1155).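 Further: lysis reports solute entry through the parasite surface anion channel PSAC.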 The note with it: P. falciparum Indochina infected erythrocytes, higher = more signal, called active from +8 up or from −8 down.
Assay [5] can be described thus: changes in parasitized red cell lysis, either direction – P. falciparum Indochina, OD700, 3 h, PSAC antagonist project, primary screen (AID 1156). The note with it: P. falciparum-infected erythrocytes, osmotic lysis, higher = more signal, called active from +8 up or from −8 down.
Assay [6] in a line: plasmodial surface anion channel blockers, osmotic lysis – cell-based, P. falciparum Indochina, OD700, 18 h, primary screen (AID 1157). The note with it: P. falciparum Indochina infected erythrocytes, osmotic lysis OD700, 18 h; higher = more signal, called active from +8 up or from −8 down.
Assay [7] is described as follows: S6 kinase pathway phospho-S6 level changes – cell-based, A549, cytoblot, luminescence, serum-stimulated, primary screen (AID 1158).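 Further: serum-stimulated A549 lung adenocarcinoma cells; signal is phosphorylated S6 detected by cytoblot immunostaining with HRP secondary.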 The note with it: 5 h, higher = more signal.
In assay [8] the target is NADPH oxidase 2 (Homo sapiens) (UniProt P04839). In words: compounds shifting NOX2 Amplex Red fluorescence – cell-based, HEK293-NOX2, PMA-stimulated, NOX inhibitor project, primary screen (AID 1159). Further: test concentration not given here. The note with it: 45 min, higher = more signal, called active from +8 up or from −8 down.
Assay [9] has as its target NADPH oxidase 4 (Homo sapiens) (UniProt Q9NPH5). In words: compounds shifting NOX4 Amplex Red fluorescence – cell-based, HEK293-NOX4, tetracycline-induced, NOX inhibitor project, primary screen (AID 1160). The note with it: HEK293-NOX4, Amplex Red H2O2 fluorescence, 45 min; higher = more signal, called active from +8 up or from −8 down.
For assay [10], the target named is NADPH oxidase 5 (Homo sapiens) (UniProt Q96PH1). In words: compounds shifting NOX5 Amplex Red fluorescence – cell-based, HEK293-NOX5, NOX inhibitor project, primary screen (AID 1161). The note with it: HEK293-NOX5, ionomycin, 45 min, higher = more signal.

Activity calls are given as the source filed them.

Chain of NADPH oxidase 2 (Homo sapiens) (P04839 whole entry, looked up): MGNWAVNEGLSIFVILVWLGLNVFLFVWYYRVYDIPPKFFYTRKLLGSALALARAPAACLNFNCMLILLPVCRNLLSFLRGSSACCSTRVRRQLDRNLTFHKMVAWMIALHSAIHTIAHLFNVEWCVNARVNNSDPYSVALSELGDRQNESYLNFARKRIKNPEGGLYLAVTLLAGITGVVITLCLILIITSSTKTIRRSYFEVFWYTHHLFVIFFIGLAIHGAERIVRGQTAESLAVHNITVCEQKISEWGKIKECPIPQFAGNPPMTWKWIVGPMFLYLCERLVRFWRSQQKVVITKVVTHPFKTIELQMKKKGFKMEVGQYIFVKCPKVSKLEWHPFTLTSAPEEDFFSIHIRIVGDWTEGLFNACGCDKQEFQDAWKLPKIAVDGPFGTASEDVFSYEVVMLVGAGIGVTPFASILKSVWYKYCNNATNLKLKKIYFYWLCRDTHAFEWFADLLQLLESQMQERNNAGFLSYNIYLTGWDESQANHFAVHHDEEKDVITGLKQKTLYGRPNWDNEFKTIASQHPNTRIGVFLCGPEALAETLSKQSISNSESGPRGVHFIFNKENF
Chain of NADPH oxidase 4 (Homo sapiens) (Q9NPH5 whole entry, looked up): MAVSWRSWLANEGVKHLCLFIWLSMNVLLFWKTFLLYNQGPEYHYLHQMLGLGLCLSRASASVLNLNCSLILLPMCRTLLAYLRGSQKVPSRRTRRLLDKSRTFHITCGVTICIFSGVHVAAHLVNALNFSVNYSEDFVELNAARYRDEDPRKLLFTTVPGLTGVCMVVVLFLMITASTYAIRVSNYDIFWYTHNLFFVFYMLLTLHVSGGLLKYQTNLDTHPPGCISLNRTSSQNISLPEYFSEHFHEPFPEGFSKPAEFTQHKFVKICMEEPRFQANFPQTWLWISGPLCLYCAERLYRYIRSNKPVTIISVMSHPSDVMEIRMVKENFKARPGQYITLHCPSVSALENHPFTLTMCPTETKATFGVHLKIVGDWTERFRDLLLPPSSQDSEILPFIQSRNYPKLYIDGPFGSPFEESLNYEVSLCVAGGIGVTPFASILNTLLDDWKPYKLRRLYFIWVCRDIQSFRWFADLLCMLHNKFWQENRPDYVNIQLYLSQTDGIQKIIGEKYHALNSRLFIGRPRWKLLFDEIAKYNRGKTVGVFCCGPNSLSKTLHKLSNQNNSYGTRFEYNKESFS
Chain of NADPH oxidase 5 (Homo sapiens) (Q96PH1 whole entry, looked up): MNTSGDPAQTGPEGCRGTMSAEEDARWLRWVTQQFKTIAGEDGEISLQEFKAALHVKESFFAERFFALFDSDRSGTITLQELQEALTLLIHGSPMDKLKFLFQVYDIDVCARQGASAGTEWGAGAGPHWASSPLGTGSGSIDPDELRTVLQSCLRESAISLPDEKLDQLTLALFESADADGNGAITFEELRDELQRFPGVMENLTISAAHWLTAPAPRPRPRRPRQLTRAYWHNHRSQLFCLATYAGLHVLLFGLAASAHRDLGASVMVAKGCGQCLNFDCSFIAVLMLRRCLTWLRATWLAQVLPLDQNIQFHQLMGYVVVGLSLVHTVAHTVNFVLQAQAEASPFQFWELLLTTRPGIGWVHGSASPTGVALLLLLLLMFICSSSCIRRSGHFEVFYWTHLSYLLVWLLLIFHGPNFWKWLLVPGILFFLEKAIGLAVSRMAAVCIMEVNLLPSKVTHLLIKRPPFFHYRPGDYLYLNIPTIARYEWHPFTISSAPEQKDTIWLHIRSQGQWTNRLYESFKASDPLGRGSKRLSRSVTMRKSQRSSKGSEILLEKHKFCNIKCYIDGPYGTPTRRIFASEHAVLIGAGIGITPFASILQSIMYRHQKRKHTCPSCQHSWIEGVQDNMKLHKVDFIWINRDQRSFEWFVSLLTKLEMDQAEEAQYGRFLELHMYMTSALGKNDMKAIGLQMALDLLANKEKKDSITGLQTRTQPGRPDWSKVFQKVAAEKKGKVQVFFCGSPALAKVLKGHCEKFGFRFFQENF

As to `CCOC(=O)C[C@H]1[C@H](OC(=O)c2ccc(-c3ccccc3)cc2)[C@@H](NC(=O)Cc2ccc(OC)cc2)c2cc(OCCCO)ccc2N1C(=O)c1ccc2ccccc2n1`, the z-score was -0.667 (inactive) in [1]; 2.63 (inactive) in assay [3]; 0.393 (inactive) in assay [4]; -0.619 (inactive) in assay [5]; 0.653 (inactive) in [6]; 1.3 in assay [7]. The z-score in assay [8] was 0.377 (inactive); in assay [9], 1.29 (inactive); in [10], 1.73. The compound also registered a composite z-score in [2] of -0.231.
Turning to `O=C(CS)NCCCCCCNC(=O)[C@H]1C[C@H]2C(=O)N3CCC[C@H]3C(=O)N2[C@H]1c1cccc(OCCO)c1`, the z-score was -1.17 (inactive) in assay [1]; 5.08 (inactive) in assay [3]; 0.331 (inactive) in assay [4]; -0.645 (inactive) in [5]; 0.253 (inactive) in assay [6]; 0.598 in assay [7]. Besides, the values for the z-score in [8], in assay [9] and in assay [10] were 1.25 (inactive), 0.799 (inactive) and 0.0469, respectively. The composite z-score in assay [2] was found to be 0.105.
`CC(=O)NCCCC[C@@H]1NC(=O)[C@@H]2C[C@H](C(=O)NCCCCN(C)C)[C@H](c3ccc(O)cc3)N2C1=O`: the z-score in assay [1] is 1.62 (inactive); in [3], 0.453 (inactive); in assay [4], -0.233 (inactive); in assay [5], 1.13 (inactive); in assay [6] it was 0.153 (inactive); in assay [7], -0.051. For the same compound, the z-score is 0.0273 (inactive) in [8], 0.192 (inactive) in assay [9] and 0.546 in assay [10]. The composite z-score in [2] was -0.29.
For the compound `CC(C)C(O)C1C=CC2C(=O)N(c3ccccc3)C(=O)C2N1Nc1ccc(C#N)cc1` (stereo not given), the z-score is -0.411 (inactive) in assay [1]; 12 (active) in [3]; 1.1 (inactive) in assay [4]; 2.03 (inactive) in assay [5]; 0.875 (inactive) in assay [6]; -1.09 in assay [7]. Besides, the z-score in [8] is -1.81 (inactive); in assay [9] it was -4.46 (inactive); in assay [10], -2.83. The composite z-score in assay [2] worked out at 0.797.
Regarding `CC(=O)NCCCC[C@@H]1NC(=O)[C@H]2C[C@@H](C(=O)NCCCCCC[N+](C)(C)C)[C@@H](c3cccc(OCCO)c3)N2C1=O`, the z-score in assay [1] is 1.52 (inactive); in assay [3], 2.86 (inactive); in assay [4], -1.48 (inactive); in assay [5], 0.657 (inactive); in [6], -2.25 (inactive); in assay [7] it was 0.778. Also, the z-score was -0.329 (inactive) in [8], 0.383 (inactive) in assay [9] and -0.465 in assay [10]. Moreover, the composite z-score in assay [2] came to 0.147.
Turning to `CC(C)CNC(=O)[C@@H]1c2ccccc2C(=O)N(Cc2cc(C(F)(F)F)cc(C(F)(F)F)c2)[C@H]1c1ccc(CO)cc1`, the z-score in assay [1] was 0.808 (inactive); in assay [3], 1.52 (inactive); in assay [4], 0.0238 (inactive); in assay [5], 0.173 (inactive); in assay [6], 0.379 (inactive); in assay [7] it was 0.578. In addition, the figures for the z-score in assay [8], in assay [9] and in [10] were 0.753 (inactive), -0.815 (inactive) and 0.86, respectively. In assay [2], this compound returned a composite z-score of 0.197.
For `COCCOC(=O)N1C(=O)[C@@]2(c3ccccc31)[C@H](C(=O)NC[C@H](O)c1ccccc1)[C@H]1C(=O)O[C@H](c3ccccc3)[C@H](c3ccccc3)N1[C@@H]2c1ccc(OCCO)cc1`, the z-score in [1] was 1.32 (inactive); in [3], 3.97 (inactive); in assay [4], 1.89 (inactive); in assay [5], 0.968 (inactive); in assay [6] it was 0.999 (inactive); in assay [7], 0.29. The z-score in assay [8] is 0.463 (inactive); in [9], 1.13 (inactive); in assay [10] it was -0.739. The same compound registered a composite z-score in assay [2] of -0.496.
`COCCCNC(=O)[C@@]1(C)c2ccccc2C(=O)N(Cc2cc(C(F)(F)F)cc(C(F)(F)F)c2)[C@H]1c1ccc(CO)cc1`: the z-score is 0.811 (inactive) in assay [1]; 3.5 (inactive) in assay [3]; -0.185 (inactive) in assay [4]; -0.583 (inactive) in assay [5]; 0.472 (inactive) in assay [6]; -0.434 in assay [7]. The z-score in assay [8] was -1.09 (inactive); in [9], -0.274 (inactive); in [10], -0.706. Moreover, the composite z-score in assay [2] was -0.0969.
As for `Cc1ccc(S[C@]2(C(=O)NCC(C)C)CC(=O)N(Cc3ccccc3)[C@@H]2c2ccc(CO)cc2I)cc1`, the z-score is -0.668 (inactive) in assay [1]; 10.6 (active) in assay [3]; 1.16 (inactive) in assay [4]; 0.448 (inactive) in [5]; 0.598 (inactive) in [6]; -0.36 in assay [7]. Further, the z-score was 1.09 (inactive) in [8], -2.23 (inactive) in assay [9] and 0.489 in assay [10]. Moreover, the composite z-score in assay [2] was found to be 0.0597.
As for `N#Cc1ccc(NN2C(C(O)c3ccc([N+](=O)[O-])cc3)C=CC3C(=O)N(c4ccccc4)C(=O)C32)cc1` (stereo not given), the z-score was -2.18 (inactive) in [1]; 11.9 (active) in assay [3]; 2.06 (inactive) in assay [4]; 0.362 (inactive) in assay [5]; 1.49 (inactive) in [6]; -0.946 in assay [7]. The z-score in [8] was -1.45 (inactive); in [9], -4.95 (inactive); in [10], -3.56. In addition, the composite z-score in assay [2] was 0.0927.
`C=CCC(OC(C)=O)[C@@H]1[C@@H](N(Cc2ccc(-c3ccccc3)cc2)C(=O)Cc2ccc(OC)cc2)c2cc(OCCCO)ccc2N1C(=O)c1ccc2ccccc2n1` (stereo not given in full): the z-score in assay [1] is 0.165 (inactive); in assay [3], 2.27 (inactive); in assay [4] it was 0.925 (inactive); in [5], -0.165 (inactive); in [6], 1.02 (inactive); in assay [7], 0.751. The z-score in assay [8] was -2.73 (inactive); in assay [9], 1.41 (inactive); in [10], 2.5. Besides, the composite z-score in assay [2] was found to be 0.167.
Turning to `CCCCC=C[C@@H](NC(=O)c1cccs1)c1ccccc1`, the z-score in assay [1] is -1.05 (inactive); in [3] it was 4.38 (inactive); in assay [4] it was 0.669 (inactive); in [5], 0.66 (inactive); in assay [6] it was 1.38 (inactive); in assay [7], 0.221. In addition, the z-score in [8] is -0.99 (inactive); in assay [9] it was -0.568 (inactive); in assay [10], 1.18. Besides, the composite z-score in assay [2] amounted to 0.762.
Consider `COCCOC(=O)N1C(=O)[C@@]2(c3cc(C#CC4(O)CCCCCC4)ccc31)[C@H](C(=O)N1CCCCCCC1)[C@H]1C(=O)O[C@H](c3ccccc3)[C@H](c3ccccc3)N1[C@@H]2c1ccccc1OCCO`, for which the z-score in [1] is 0.139 (inactive); in assay [3], 1.04 (inactive); in assay [4], 1.53 (inactive); in [5], 1.05 (inactive); in [6], 1.07 (inactive); in [7], 0.535. The z-score in [8] is 0.528 (inactive); in [9] it was -0.409 (inactive); in assay [10], 1.29. The compound also came in with a composite z-score in assay [2] of 2.53.

The values are drawn from PubChem BioAssay.
